“And” between values parts separate entries of the source, which are not always exact repeats. Identical values can stand only once. Some structures have more than one record in an assay (separate samples or runs), and their calls can disagree. The source made the active and inactive calls. The calls were made as follows: active = hit-call score of the fitted dose curve at least 0.9, where 1 is the maximum; inactive = score below 0.9.

Outcome and AC50 data for 3 compounds are collected here from PubChem BioAssay (EPA / NIEHS).

Read-out in one assay: Decorin, DCN (gene 1634)
Nature of the assay: BSK_MyoF_Decorin: BioMAP Diversity Plus: MyoF Assay for Decorin Biomarker Activity (AID 2284265). Conditions: primary human lung fibroblasts. An outline of the steps: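 Human lung fibroblast cultures were dosed for 24 h, and decorin was then measured by ELISA. Parallel cultures were stained with sulforhodamine B for total protein as a cytotoxicity check. Gain of signal was fitted relative to DMSO.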

Read-out in assay [1]: KRT18 (gene 3875)
Nature of the assay: BSK_BF4T_Keratin818: BioMAP Diversity Plus: BF4T Assay for Keratin 818 Biomarker Activity (AID 2284266). Conditions: primary human bronchial epithelial cells with fibroblasts. An outline of the steps: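 Keratin 8/18 levels quantified by ELISA after 24 h chemical treatment of bronchial epithelial cell/dermal fibroblast co-cultures, fitted in positive direction relative to DMSO. Parallel SRB staining tracks overt cytotoxicity.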

The nature of assay [2]: BSK_MyoF_SRB: Viability Assessment in the BioMAP Diversity Plus: MyoF Assay (AID 2284267).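 Also: total protein by SRB absorbance in parallel cultures as cytotoxicity measure; cells assessed 24 h after compound addition.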 Conditions: primary human lung fibroblasts. The procedure, abridged:
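In this viability endpoint, fibroblasts from human lung are treated for 24 h, TCA-fixed, SRB-stained (0.1%) and read at 560 nm. Gain of signal relative to DMSO defines activity.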

Read-out in assay [3]: Matrix Metallopeptidase 1 (MMP1), MMP1 (gene 4312)
Nature of the assay: BSK_MyoF_MMP1: BioMAP Diversity Plus: MyoF Assay for Matrix Metallopeptidase 1 (MMP1) Biomarker Activity (AID 2284268). The note with it: primary human lung fibroblasts. The procedure, abridged: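 Human lung fibroblast primary cells; MMP1 measured by ELISA 24 h after dosing, fitted in the positive direction relative to DMSO. Parallel SRB staining (0.1%, after 10% TCA fixation, 560 nm) assesses overt cytotoxicity.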

Read-out in assay [4]: TIMP metallopeptidase inhibitor 1 (TIMP1), TIMP1 (gene 7076)
Nature of the assay: BSK_MyoF_TIMP1: BioMAP Diversity Plus: MyoF Assay for TIMP metallopeptidase inhibitor 1 (TIMP1) Biomarker Activity (AID 2284269). Conditions: primary human lung fibroblasts. The procedure, abridged:
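Fibroblasts from human lung are dosed with chemical, cultured 24 h, and assayed for TIMP-1 by ELISA. Increases over the DMSO baseline are scored, with SRB total-protein staining run in parallel for cytotoxicity.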

Read-out in assay [5]: Matrix Metallopeptidase 1 (MMP1), MMP1 (gene 4312)
Nature of the assay: BSK_BF4T_MMP1: BioMAP Diversity Plus: BF4T Assay for Matrix Metallopeptidase 1 (MMP1) Biomarker Activity (AID 2284270). Conditions: primary human bronchial epithelial cells with fibroblasts. The procedure, abridged: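 MMP-1 quantified by ELISA in primary human bronchial epithelial/dermal fibroblast co-cultures, 24 hours post-dosing, with DMSO as baseline; parallel sulforhodamine B staining (560 nm) tracks overt cytotoxicity.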

Read-out in assay [6]: Matrix Metallopeptidase 3 (MMP3), MMP3 (gene 4314)
Nature of the assay: BSK_BF4T_MMP3: BioMAP Diversity Plus: BF4T Assay for Matrix Metallopeptidase 3 (MMP3) Biomarker Activity (AID 2284271). Conditions: primary human bronchial epithelial cells with fibroblasts. An outline of the steps:
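MMP-3 level read by ELISA after 24 h chemical exposure of bronchial epithelial cell/dermal fibroblast co-cultures, fitted upward relative to DMSO. Parallel cultures stained with 0.1% SRB after TCA fixation gauge overt cytotoxicity.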

Read-out in assay [7]: Tissue plasminogen activator (tPA), PLAT (gene 5327)
The assay can be described thus: BSK_BF4T_tPA: BioMAP Diversity Plus: BF4T Assay for Tissue plasminogen activator (tPA) Biomarker Activity (AID 2284272). The note with it: primary human bronchial epithelial cells with fibroblasts. The procedure, abridged: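 tPA level quantified by ELISA at 24 h post-treatment in bronchial epithelial/dermal fibroblast co-cultures, gain of signal scored against DMSO baseline. Parallel cultures stained with 0.1% SRB (560 nm) to flag overt cytotoxicity.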

Assay [8] in a line: BSK_BF4T_SRB: Viability Assessment in the BioMAP Diversity Plus: BF4T Assay (AID 2284274).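 As to AC50: total cell protein by sulforhodamine B staining as a cytotoxicity measure; measured 24 h after compound addition.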 Conditions: primary human bronchial epithelial cells with fibroblasts. The procedure, abridged: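 Cytotoxicity measured as total protein: cells fixed with 10% TCA, stained with 0.1% SRB, read at 560 nm. Bronchial epithelial/dermal fibroblast co-culture, 24 h after dosing, with positive-direction fitting relative to DMSO.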

Read-out in assay [9]: Matrix Metallopeptidase 9 (MMP9), MMP9 (gene 4318)
The assay can be described thus: BSK_BF4T_MMP9: BioMAP Diversity Plus: BF4T Assay for Matrix Metallopeptidase 9 (MMP9) Biomarker Activity (AID 2284276). Conditions: primary human bronchial epithelial cells with fibroblasts. An outline of the steps:
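MMP-9 levels were measured by ELISA after 24 h exposure of bronchial epithelial cell/dermal fibroblast co-cultures, with DMSO as baseline. Parallel cultures were stained with 0.1% SRB after TCA fixation, read at 560 nm, to flag overt cytotoxicity.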

Read-out in assay [10]: Interleukin-8 (IL8), CXCL8 (gene 3576)
Nature of the assay: BSK_IMphg_IL8: BioMAP Diversity Plus: IMphg Assay for Interleukin-8 (IL8) Biomarker Activity (AID 2284277). The note with it: primary human endothelial cells with macrophages. The procedure, abridged:
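IL-8 levels were measured by ELISA 24 h after dosing in primary human venular endothelial cell–macrophage cultures, referenced to DMSO; parallel SRB staining monitored overt cytotoxicity.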

Read-out in assay [11]: Intercellular Adhesion Molecule 1 (ICAM1), ICAM1 (gene 3383)
Nature of the assay: BSK_BE3C_ICAM1: BioMAP Diversity Plus: BE3C Assay for Intercellular Adhesion Molecule 1 (ICAM1) Biomarker Activity (AID 2284278).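 As to Outcome: cell-surface ICAM-1 protein level quantified by ELISA.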 Conditions: primary human bronchial epithelial cells. An outline of the steps: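 hu bronchial epithelial primary cells, 24 h cpd exposure, ICAM-1 ELISA; gain-of-signal fit vs DMSO baseline.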

Read-out in assay [12]: Interleukin-8 (IL8), CXCL8 (gene 3576)
Nature of the assay: BSK_BE3C_IL8: BioMAP Diversity Plus: BE3C Assay for Interleukin-8 (IL8) Biomarker Activity (AID 2284280). The note with it: primary human bronchial epithelial cells. An outline of the steps: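 Primary human bronchial epithelial cells (BE3C system) were exposed to test chemical for 24 h, and IL-8 levels were then measured by ELISA. Activity was fitted in the positive (gain-of-signal) direction against a DMSO negative-control baseline.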

Read-out in assay [13]: Epidermal growth factor receptor (EGFR), EGFR (gene 1956)
The assay can be described thus: BSK_BE3C_EGFR: BioMAP Diversity Plus: BE3C Assay for Epidermal growth factor receptor (EGFR) Biomarker Activity (AID 2284281). The note with it: primary human bronchial epithelial cells. An outline of the steps:
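Human primary bronchial epithelial cells were exposed to compound for 24 h, and cell-surface EGFR was then quantified by ELISA. Activity was fitted in the positive direction against the DMSO vehicle baseline.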

Read-out in assay [14]: KRT18 (gene 3875)
Nature of the assay: BSK_BE3C_Keratin818: BioMAP Diversity Plus: BE3C Assay for Keratin 818 Biomarker Activity (AID 2284282). Conditions: primary human bronchial epithelial cells. An outline of the steps:
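In this multiplexed primary-cell system, bronchial epithelial cells were dosed and harvested at 24 h. Keratin 8/18 was determined by ELISA and analysed for increases over DMSO controls.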

Read-out in assay [15]: Matrix Metallopeptidase 9 (MMP9), MMP9 (gene 4318)
The assay can be described thus: BSK_BE3C_MMP9: BioMAP Diversity Plus: BE3C Assay for Matrix Metallopeptidase 9 (MMP9) Biomarker Activity (AID 2284283). The note with it: primary human bronchial epithelial cells. An outline of the steps: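 Human primary bronchial epithelial cells exposed 24 h to compound. MMP9 quantified by ELISA. SRB total-protein staining of parallel cultures assesses cytotoxicity. Positive-direction fit relative to DMSO.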

Read-out in assay [16]: Plasminogen activator inhibitor-1 (PAI1), SERPINE1 (gene 5054)
The assay can be described thus: BSK_CASM3C_PAI1: BioMAP Diversity Plus: CASM3C Assay for Plasminogen activator inhibitor-1 (PAI1) Biomarker Activity (AID 2284284).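 Also: PAI-1 protein level measured by ELISA 24 h after dosing.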 The note with it: primary human coronary artery smooth muscle cells.

Read-out in assay [17]: urokinase Plasminogen Activator (uPA), PLAU (gene 5328)
Nature of the assay: BSK_BF4T_uPA: BioMAP Diversity Plus: BF4T Assay for urokinase Plasminogen Activator (uPA) Biomarker Activity (AID 2284275). The note with it: primary human bronchial epithelial cells with fibroblasts. The procedure, abridged:
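uPA levels measured by ELISA at 24 hours in BF4T cultures (bronchial epithelial cells plus dermal fibroblasts) and compared with DMSO; cytotoxicity tracked in parallel cultures by sulforhodamine B staining.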

Take `O=C(Cl)C(F)(F)C(F)(F)C(F)(F)C(F)(F)C(F)(F)C(F)(F)C(F)(F)C(F)(F)F`: the outcome was “inactive” with Decorin, DCN (gene 1634); “inactive” in assay [3]; “inactive” in assay [4]; “inactive” in [5]; “inactive” in [6]; “inactive” in [8]. In [16], the result was inactive. The AC50 (commonly the concentration giving half of the maximal activity seen) is 44.5 µM (active) and 46.1 µM (active) and 44.3 µM (active) with KRT18 (gene 3875) [1]; 26 µM (active) and 21.7 µM (active) and 20.3 µM (active) in assay [2]; 55.2 µM (active) in assay [5]; 28 µM (active) and 22.9 µM (active) and 20.9 µM (active) in assay [7]; 30 µM (active) and 50.1 µM (active) in [8]; 46.1 µM (active) and 52.4 µM (active) and 49.7 µM (active) in [9]. The AC50 was 6.67 µM (active) and 5.95 µM (active) and 19.6 µM (active) in assay [10]; 50.4 µM (active) and 58.6 µM (active) and 57.1 µM (active) in assay [11]; 30 µM (active) and 43.4 µM (active) and 38.6 µM (active) in assay [12]; 39 µM (active) and 43.6 µM (active) and 45.5 µM (active) in assay [13]; 47.8 µM (active) and 43.9 µM (active) and 46.8 µM (active) with KRT18 (gene 3875) [14]; 55.1 µM (active) and 54.8 µM (active) in assay [15].

Turning to `Cc1ccc(S(=O)(=O)OCC(F)(F)C(F)(F)C(F)(F)C(F)(F)C(F)(F)C(F)F)cc1`, the outcome in the assay with Decorin, DCN (gene 1634) was “inactive”; with KRT18 (gene 3875) [1], “inactive”; in assay [2], “inactive”; in assay [3], “inactive”; in assay [4], “inactive”; in [5] it was “inactive”. The result in [6], in [7], in assay [9], in assay [10], in [11] and in assay [12] was inactive. For the same compound, the outcome (in assay [13]; with KRT18 (gene 3875) [14]; in [15]; in [16]) was inactive.

On to `O=C(O)C(F)(F)C(F)(F)C(F)(F)C(F)(F)F`, for which the outcome was “inactive” with Decorin, DCN (gene 1634); “inactive” with KRT18 (gene 3875) [1]; “inactive” in assay [2]; “inactive” in assay [3]; “inactive” in assay [4]; “inactive” in [6]. The result in assay [7], in [17], in assay [9], in assay [10], in [11] and in assay [12] was inactive. For the same compound, the result (in [13]; in the assay with KRT18 (gene 3875) [14]; in [15]; in assay [16]) was inactive.
